The source of these data is PubChem BioAssay (Tox21).

Test [1] has as its target Thyrotropin receptor (Homo sapiens) (UniProt P16473). Briefly: qHTS assay to identify small molecule antagonists of the thyroid stimulating hormone receptor (TSHR) signaling pathway (AID 1259385; calls by dose curve; note: nearly all actives have a fitted effect of over 20% in size). An outline of the steps:
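Antagonist mode: compound-treated TSHR-expressing HEK293 cells were stimulated with 1.5 ng/mL TSH (final) in presence of Ro20-1724 for 30 min at RT. HTRF cAMP detection after 1 h; each compound tested at 15 concentrations, triplicate.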
For orientation: Quantitative high-throughput screening tests each substance at several concentrations.

Test [2] in a line: qHTS assay to identify small molecule agonists of the estrogen receptor alpha (ER-alpha) signaling pathway in the presence of an antagonist - cell viability counter screen (AID 1259386).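 Note: series mostly up to about 92 µM; cells exposed to compounds for 22 h at 37 °C before the viability read; nearly all actives have a fitted effect of over 30% in size.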 An outline of the steps: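 In this counter screen, compound effects on VM7Luc4E2 viability were tested in the presence of the antagonist ICI-182,780 at 10.0nM final. Compounds were dosed at 15 concentrations, exposure lasted 22hr, and the CellTiter-Fluor signal was read.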

The target of test [3] is Progesterone receptor (Homo sapiens) (UniProt P06401). Briefly: qHTS assay to identify small molecule agonists of the progesterone receptor (PR) signaling pathway (AID 1346784; calls by dose curve; note: nearly all actives have a fitted effect of over 30% in size). An outline of the steps:
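HEK 293T PR-UAS-bla reporter cells, 2% charcoal-stripped FBS; 6 hr settle at 37C/5% CO2, compound (DMSO) 16 hr, LiveBLAzer B/G FRET substrate 2 hr RT, fluorescence intensity read.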

Test [4] has the same target. Briefly: qHTS assay to identify small molecule antagonists of the progesterone receptor (PR) signaling pathway (AID 1346795; active = well fitted inhibition curve with a large enough effect in the signal ratio in the repeat runs, not every such curve was filed as active; the % refers to the signal ratio). An outline of the steps:
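Beta-lactamase reporter, HEK293T PR-UAS-bla line; 2% charcoal-stripped FBS; 6 hr pre-incubation, 37C/5% CO2. Compound + R5020 1 nM final, 16 hr. LiveBLAzer B/G FRET substrate, 2 hr RT; fluorescence intensity read.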

A short description of test [5]: qHTS assay to identify small molecule antagonists of the progesterone receptor (PR) signaling pathway - cell viability counter screen (AID 1346798). Note: series mostly up to about 92 µM; nearly all actives have a fitted effect of over 50% in size. In outline: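 Luminescence readout (CellTiter-Glo, 30 min, RT) of viability in PR-UAS-bla HEK293T cells exposed to compound and R5020 agonist for 16 hr at 37C, 5% CO2; run in the same wells as the beta-lactamase reporter read.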

Test [6] is described as follows: qHTS assay to identify small molecule agonists of the progesterone receptor (PR) signaling pathway - cell viability counter screen (AID 1346799; calls by dose curve; note: nearly all actives have a fitted effect of over 45% in size). In outline: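 HEK293T PR-UAS-bla, 3,000 cells/well, 2% charcoal-stripped FBS; 6 h settle, compound 16 h at 37C/5% CO2; LiveBLAzer 2 h RT, then CellTiter-Glo 30 min RT, luminescence read.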
Test [7] is described as follows: qHTS assay to identify small molecule antagonists of the TGF-beta/Smad signaling pathway - cell viability counter screen (AID 1346824). Note: nearly all actives have a fitted effect of over 50% in size. In outline:
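Cytotoxicity counter-screen run in the same wells as the beta-lactamase Smad reporter read: CellTiter-Glo luminescence after 30 min at room temperature. HEK 293T SBE-bla cells had 5 hr compound exposure at 37 C with TGF-beta1 (0.25 ng/mL stock).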

Test [8] in a line: qHTS assay to identify small molecule agonists of the TGF-beta/Smad signaling pathway - cell viability counter screen (AID 1346829). Note: top concentration of the series differs between compounds; nearly all actives have a fitted effect of over 45% in size. In outline:
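SBE-bla HEK 293T cells plated overnight, compound exposure 5 hr at 37 C. Viability read in the same wells by CellTiter-Glo luminescence after 30 min at room temperature, following the beta-lactamase read.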

Test [9] in a line: qHTS assay to identify small molecule agonists of the TGF-beta/Smad signaling pathway (AID 1346859; active = well fitted activation curve with a large enough effect in the signal ratio in the repeat runs, not every such curve was filed as active; the % refers to the signal ratio; note: series mostly up to about 77 µM). An outline of the steps:
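Read-out: fluorescence at 460 and 530 nm (405 nm excitation) after a 2 hr room-temperature incubation with beta-lactamase FRET substrate. SBE-bla HEK 293T cells had been treated with test compounds for 5 hr at 37 C.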

The target of test [10] is Thyrotropin-releasing hormone receptor (Homo sapiens) (UniProt P34981). Briefly: qHTS assay to identify small molecule antagonists of the thyrotropin-releasing hormone receptor (TRHR) signaling pathway (AID 1346877; active = well fitted inhibition curve with a large enough effect in the repeat runs, not every such curve was filed as active; note: series mostly up to about 51 µM). In outline:
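Kinetic fluorescence (3 min, 1 s resolution) following stimulation with TRH at 1 nM final; HEK293 cells bearing human TRHR; 5 min compound preincubation at RT; concentration-response over 15 points, triplicates.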

Test [11] has the same target. Nature of the test: qHTS assay to identify small molecule agonists of the thyrotropin-releasing hormone receptor (TRHR) signaling pathway (AID 1346891; calls by dose curve; note: potency is the fitted concentration of half-maximal effect;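 for activation: HEK293 cells expressing TRHR with calcium dye readout; series mostly up to about 58 µM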). In outline:
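HEK293/TRHR cells, 1500 per well, 18 h 37 °C; Ca dye 2 h 37 °C; pin-tool compound addition (agonist mode); kinetic fluorescence 3 min, 1 s reads; 15 concentrations, triplicate.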

Test [12] in a line: Caspase-3/7 induction in HepG2 cells by small molecules, qHTS assay (AID 1346978). Note: nearly all actives have a fitted effect of over 15% in size. In outline: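 Caspase-3/7 induction was measured by Caspase-Glo 3/7 luminescence (30 min, room temperature) after a 17 hr compound exposure of wild-type HepG2 cells seeded at 2,000 per well and pre-incubated 5 hr.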
Test [13] is described as follows: Caspase-3/7 induction in CHO-K1 cells by small molecules, qHTS cell viability counter screen (AID 1346979). Note: nearly all actives have a fitted effect of over 35% in size. Note: potency is the fitted concentration of half-maximal effect. An outline of the steps:
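CHO-K1 wt, 1,500 cells/well; 5hr pre-incubation 37C/5% CO2; compound pin transfer (DMSO); 16hr exposure; CellTiter-Fluor added, 1hr, fluorescence read.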

A short description of test [14]: Caspase-3/7 induction in HepG2 cells by small molecules, qHTS cell viability counter screen (AID 1346981). Note: series mostly up to about 92 µM; nearly all actives have a fitted effect of over 30% in size. An outline of the steps:
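In this quantitative HTS counter screen, compounds delivered in DMSO were left on unmodified HepG2 cells for 16 hr at 37 C. Viability was then determined fluorometrically with CellTiter-Fluor, in parallel with caspase-3/7 induction in the same wells.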

The target of test [15] is Nuclear receptor subfamily 1 group I member 2 (Homo sapiens) (UniProt O75469). Nature of the test: Human pregnane X receptor (PXR) small molecule agonists, qHTS assay (AID 1346982). Note: nearly all actives have a fitted effect of over 35% in size. Note: potency is the fitted concentration of half-maximal effect. An outline of the steps: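 Reporter HepG2 cells expressing PXR-Luc are cultured in charcoal-stripped FBS (5%), treated with compounds for 24 hr at 37 C, and assayed by ONE-Glo luminescence after 30 min at room temperature.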
Sequence of Nuclear receptor subfamily 1 group I member 2 (Homo sapiens) (O75469 whole entry, looked up): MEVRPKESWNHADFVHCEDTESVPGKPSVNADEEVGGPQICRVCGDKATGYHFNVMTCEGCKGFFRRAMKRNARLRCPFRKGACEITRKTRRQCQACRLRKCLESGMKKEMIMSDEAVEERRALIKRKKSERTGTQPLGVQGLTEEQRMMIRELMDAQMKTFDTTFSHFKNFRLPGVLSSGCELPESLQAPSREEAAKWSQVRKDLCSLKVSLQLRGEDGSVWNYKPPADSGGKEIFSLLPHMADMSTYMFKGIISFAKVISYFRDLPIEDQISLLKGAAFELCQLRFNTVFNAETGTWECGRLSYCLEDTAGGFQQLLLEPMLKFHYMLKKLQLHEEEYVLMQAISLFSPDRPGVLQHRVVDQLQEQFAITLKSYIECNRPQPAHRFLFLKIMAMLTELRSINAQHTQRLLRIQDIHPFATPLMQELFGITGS

Test [16] can be described thus: Human pregnane X receptor (PXR) small molecule agonists, qHTS cell viability counter screen (AID 1346977). Note: nearly all actives have a fitted effect of over 50% in size. Note: potency is the fitted concentration of half-maximal effect. In outline:
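Fluorescence read-out (CellTiter-Fluor) of viability in PXR-Luc HepG2 cells, multiplexed with the luciferase agonist read. Compounds in DMSO added after 5hr plating; 24hr total exposure at 37C, 5% CO2.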

A short description of test [17]: Caspase-3/7 induction in CHO-K1 cells by small molecules, qHTS assay (AID 1346980). Note: nearly all actives have a fitted effect of over 15% in size. In outline: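 Luminescent Caspase-Glo 3/7 read (30min, room temperature) quantified apoptosis induction. Cells were wild-type CHO-K1, treated with compound for 17hr at 37 C and 5% CO2.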
For test [18], the target named is Nuclear receptor subfamily 1 group I member 2 (Rattus norvegicus) (UniProt Q9R1A7). Nature of the test: Rat pregnane X receptor (rPXR) activation by small molecules, qHTS assay (AID 1346983). Note: nearly all actives have a fitted effect of over 20% in size. The settings on record: rPXR luciferase reporter cells, One-Glo luminescence, 24 h; max activation: stronger effect = higher value. An outline of the steps: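 Luminescent readout (One-Glo luciferase, 30 min room temperature) followed 24 hr compound treatment at 37 C of rPXR cells plated 2,000 per well and preincubated 5hr; qHTS format with compounds delivered in DMSO.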
Sequence of Nuclear receptor subfamily 1 group I member 2 (Rattus norvegicus) (Q9R1A7 whole entry, looked up): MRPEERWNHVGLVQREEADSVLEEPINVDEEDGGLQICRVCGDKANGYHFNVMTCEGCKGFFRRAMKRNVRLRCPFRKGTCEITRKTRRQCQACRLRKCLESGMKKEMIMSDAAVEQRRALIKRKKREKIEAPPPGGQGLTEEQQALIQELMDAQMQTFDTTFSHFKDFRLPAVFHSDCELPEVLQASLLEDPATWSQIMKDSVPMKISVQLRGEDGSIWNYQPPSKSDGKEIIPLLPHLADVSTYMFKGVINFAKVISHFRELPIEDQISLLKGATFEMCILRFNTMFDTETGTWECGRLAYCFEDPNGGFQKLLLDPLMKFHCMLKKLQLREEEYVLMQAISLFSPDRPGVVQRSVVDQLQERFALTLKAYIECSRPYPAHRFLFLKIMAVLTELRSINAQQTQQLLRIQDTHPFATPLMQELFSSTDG

Test [19] concerns the target Nuclear receptor subfamily 1 group I member 2 (Homo sapiens) (UniProt O75469). Briefly: CYP3A4 induction through human pregnane X receptor (PXR) by small molecules, qHTS assay (AID 1346984). Note: nearly all actives have a fitted effect of over 40% in size. In outline: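 Induction measured in HepG2-based DPX-2 cells co-expressing human PXR and a CYP3A4 promoter-driven luciferase. After a 24-hour compound exposure, cells received CYP3A4 luciferin substrate at 3uM final for 3 hours, and light output was then recorded.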

Test [20] shares this target. Nature of the test: Human pregnane X receptor (PXR) activation by small molecules, qHTS assay (AID 1346985). Note: nearly all actives have a fitted effect of over 40% in size. In outline:
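DPX-2 cells (HepG2 co-transfected with a PXR response element and a CYP3A4-promoter luciferase construct) were seeded at 2,000 per well, rested 5 hr at 37C, then exposed to DMSO-dissolved compounds for 24 hr. Activation was read as luciferase luminescence.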

Structures are written as SMILES. “And” between values parts separate entries of the source, which are not always exact repeats. Identical values can stand only once. Results filed as inconclusive are left out. Some structures have more than one record in an assay (separate samples or runs), and their calls can disagree. The source made the active and inactive calls. Unless noted, calls come from the whole dose curve; as a rule, active = well fitted curve in the direction sought with a large enough effect in the repeat runs; inconclusive = weak or mixed curves; inactive = no such curve, though single readings can be large; an effect the other way counts as inactive or inconclusive.
% is set by controls: 0 for no effect and ±100 for the full control effect.

Sequence of Thyrotropin receptor (Homo sapiens) (P16473 whole entry, looked up): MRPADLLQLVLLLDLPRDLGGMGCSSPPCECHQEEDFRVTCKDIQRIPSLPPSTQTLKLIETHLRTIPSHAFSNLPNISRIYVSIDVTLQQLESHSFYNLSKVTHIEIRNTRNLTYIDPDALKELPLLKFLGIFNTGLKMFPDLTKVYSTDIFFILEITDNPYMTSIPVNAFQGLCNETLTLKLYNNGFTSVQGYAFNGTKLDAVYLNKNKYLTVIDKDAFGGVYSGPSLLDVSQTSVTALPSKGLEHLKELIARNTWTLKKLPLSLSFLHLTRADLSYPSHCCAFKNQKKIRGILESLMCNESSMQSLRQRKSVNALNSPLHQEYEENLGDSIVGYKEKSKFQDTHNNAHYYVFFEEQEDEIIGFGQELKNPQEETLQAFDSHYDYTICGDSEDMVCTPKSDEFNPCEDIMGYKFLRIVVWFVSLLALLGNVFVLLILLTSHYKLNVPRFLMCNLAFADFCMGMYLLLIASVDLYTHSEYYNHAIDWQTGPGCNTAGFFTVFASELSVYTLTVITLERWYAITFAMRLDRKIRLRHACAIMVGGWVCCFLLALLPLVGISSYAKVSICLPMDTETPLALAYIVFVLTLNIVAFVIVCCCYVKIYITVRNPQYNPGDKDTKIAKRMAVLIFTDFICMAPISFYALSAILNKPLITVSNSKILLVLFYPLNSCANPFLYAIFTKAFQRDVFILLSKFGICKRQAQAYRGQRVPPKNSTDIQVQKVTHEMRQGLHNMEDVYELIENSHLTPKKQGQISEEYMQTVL
Sequence of Progesterone receptor (Homo sapiens) (P06401 whole entry, looked up): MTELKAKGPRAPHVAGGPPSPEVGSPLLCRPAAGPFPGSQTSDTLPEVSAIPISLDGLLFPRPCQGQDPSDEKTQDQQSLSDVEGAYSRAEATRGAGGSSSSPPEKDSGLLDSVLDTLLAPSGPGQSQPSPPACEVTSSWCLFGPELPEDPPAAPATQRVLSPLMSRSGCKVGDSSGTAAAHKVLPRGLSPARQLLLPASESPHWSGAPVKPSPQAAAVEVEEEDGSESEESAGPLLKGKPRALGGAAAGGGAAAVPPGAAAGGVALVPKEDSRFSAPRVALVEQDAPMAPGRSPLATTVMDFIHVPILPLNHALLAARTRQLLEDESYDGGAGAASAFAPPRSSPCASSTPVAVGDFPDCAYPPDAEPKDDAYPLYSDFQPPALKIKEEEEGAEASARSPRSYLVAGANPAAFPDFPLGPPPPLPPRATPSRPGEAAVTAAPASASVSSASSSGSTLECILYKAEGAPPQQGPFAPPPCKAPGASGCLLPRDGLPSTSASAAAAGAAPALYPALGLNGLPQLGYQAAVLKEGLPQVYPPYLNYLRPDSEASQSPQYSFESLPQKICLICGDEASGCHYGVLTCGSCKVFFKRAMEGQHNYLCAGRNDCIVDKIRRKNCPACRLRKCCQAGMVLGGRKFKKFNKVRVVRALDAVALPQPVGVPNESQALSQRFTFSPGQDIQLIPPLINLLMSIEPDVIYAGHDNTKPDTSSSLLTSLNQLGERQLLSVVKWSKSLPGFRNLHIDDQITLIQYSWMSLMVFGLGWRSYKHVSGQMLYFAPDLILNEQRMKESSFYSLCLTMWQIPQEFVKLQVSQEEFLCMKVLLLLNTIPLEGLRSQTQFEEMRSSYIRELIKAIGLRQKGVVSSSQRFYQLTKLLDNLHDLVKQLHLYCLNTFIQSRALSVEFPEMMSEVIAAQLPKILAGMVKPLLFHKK
Sequence of Thyrotropin-releasing hormone receptor (Homo sapiens) (P34981 whole entry, looked up): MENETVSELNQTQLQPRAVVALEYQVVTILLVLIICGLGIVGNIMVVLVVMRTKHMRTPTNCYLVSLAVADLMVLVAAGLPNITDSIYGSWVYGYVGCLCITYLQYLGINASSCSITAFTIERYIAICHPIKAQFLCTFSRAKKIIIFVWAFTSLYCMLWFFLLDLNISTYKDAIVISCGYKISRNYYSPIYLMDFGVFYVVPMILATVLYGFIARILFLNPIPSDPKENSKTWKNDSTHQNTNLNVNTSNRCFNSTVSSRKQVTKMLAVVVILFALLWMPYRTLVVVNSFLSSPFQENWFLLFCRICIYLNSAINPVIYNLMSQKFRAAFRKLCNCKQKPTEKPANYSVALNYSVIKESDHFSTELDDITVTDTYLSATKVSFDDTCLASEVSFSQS

Regarding `C=C(C)C(N)=O`, the outcome in [1], in test [9] and in test [10] was inactive. Further, the Potency entry in test [2], in test [3], in test [4], in test [5], in [6] and in test [7] was “inactive” in each case. Besides, the Potency result in [8], in test [11], in test [12], in [13], in test [14] and in test [15] was “inactive” in each case.
For `O=C1CCCCCN1`, the molecule was called inactive in test [1], in [9] and in test [17]. Also, the Potency entry in [2], in [3], in [4], in test [5], in test [6] and in test [7] was “inactive” in each case. Further, the Potency result in [8], in test [12], in [14] and in [15] was “inactive” in each case. Moreover, the Potency was 7.08 µM (active) and inactive in test [16]; 1.73 µM (active) and inactive in test [13].
Turning to `CC(=O)CCC(C)C`, the outcome in [1], in test [9], in test [10] and in test [17] was inactive. Further, the Potency entry in [2], in test [3], in test [4], in [5], in test [6] and in test [7] was “inactive” throughout. The Potency entry in test [8], in test [12], in [13], in [14] and in [15] was “inactive” throughout. The Potency result in [11] was “inactive and 17.4 µM (active)”.
In the case of `C=C(C)OC(C)=O`, the molecule was called inactive in test [1], in test [9], in [10] and in [17]. Further, the Potency result in [2], in test [3], in test [4], in test [5], in test [6] and in [7] was “inactive” in each case. In addition, the Potency result in test [8], in test [11], in [12], in [13], in [14] and in [15] was “inactive” throughout.
For `CC(C)=CCC/C(C)=C/CO`, the result in test [1], in test [9] and in test [17] was inactive. In addition, the Potency entry in test [2], in test [3], in test [4], in [5], in test [6] and in test [7] was “inactive” in each case. Moreover, the Potency result in test [8], in [16], in [12], in [13] and in test [14] was “inactive” in each case.
Take `OCCCc1ccccc1`: the molecule was called inactive in test [1], in test [9] and in test [10]. Also, the Potency entry in test [2], in test [3], in [4], in test [5], in test [6] and in test [7] was “inactive” in each case. Further, the Potency result in test [8], in [11], in [12], in [13], in [14] and in [15] was “inactive” throughout.
For `O=C(OCc1ccccc1)c1ccccc1`, the molecule was classed as inactive in test [1], in [9] and in test [17]. The Potency result in test [2], in test [3], in [4], in [5], in test [6] and in test [7] was “inactive” throughout. The Potency result in test [8], in test [16], in test [12], in test [13], in test [14] and in test [15] was “inactive” each time. In addition, the Potency result in [19] and in test [20] was “inactive” in each case. The max activation in test [18] is 0.688% (inactive).
Consider `COc1ccccc1NC(=O)CC(C)=O`, for which the molecule was called inactive in [1], in test [9] and in test [10]. For the same molecule, the Potency entry in test [2], in test [3], in test [4], in test [5], in [6] and in test [7] was “inactive” throughout. For the same molecule, the Potency result in test [8], in test [11], in test [16], in test [12], in test [13] and in test [14] was “inactive” in each case. Also, the Potency in test [15] was 61.1 µM (active).
